In PubChem BioAssay (EPA / NIEHS):
Values joined by “and” are separate entries in the source; they are usually repeats but may differ in a detail not shown here. Equal values may be shown once. Results filed as inconclusive are left out. The source holds several records for some structures; these can differ, active in one and inactive in another. Active and inactive are the calls of the source. The calls were made as follows, unless noted: active = hit-call score of the fitted dose curve at least 0.9, where 1 is the maximum; inactive = score below 0.9.

How the values were obtained:
[1] = target: Myc proto-oncogene protein (Homo sapiens) (UniProt P01106); assay: ATG_Myc_CIS: Attagene CIS-FACTORIAL HepG2 Assay for human Myelocytomatosis (Myc) Proto-Oncogene Transcription Factor (AID 2282990); settings: HepG2, Attagene cis-reporter transcription factor activity; actives raise or lower the signal
Sequence of Myc proto-oncogene protein (Homo sapiens) (P01106 whole entry, looked up): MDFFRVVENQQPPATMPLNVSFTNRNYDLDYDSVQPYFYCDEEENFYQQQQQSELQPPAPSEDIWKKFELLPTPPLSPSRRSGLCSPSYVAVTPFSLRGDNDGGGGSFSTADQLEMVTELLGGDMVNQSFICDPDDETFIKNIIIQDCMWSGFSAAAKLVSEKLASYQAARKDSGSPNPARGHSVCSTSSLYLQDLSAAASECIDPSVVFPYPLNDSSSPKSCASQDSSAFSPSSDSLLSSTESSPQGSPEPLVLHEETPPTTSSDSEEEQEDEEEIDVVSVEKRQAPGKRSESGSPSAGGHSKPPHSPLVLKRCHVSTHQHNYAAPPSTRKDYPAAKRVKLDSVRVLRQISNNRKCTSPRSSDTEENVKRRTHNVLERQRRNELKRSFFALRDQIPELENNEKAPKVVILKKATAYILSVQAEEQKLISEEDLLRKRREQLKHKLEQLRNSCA
How it was run: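 HepG2, transient MRTU transfection (cis promoters, endogenous TFs); 24 h dosing; TriZol RNA → oligo(dT) RT → PCR → 6-FAM primer extension → HpaI cut → CE. Bidirectional fit vs DMSO.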

[2] = ATG_NRF2_ARE_CIS: Attagene CIS-FACTORIAL HepG2 Assay for human Nuclear Factor Erythroid 2 Related Factor 2 (NFR2) response to Antioxidant Response Elements (ARE) (AID 2282992); settings: HepG2 Attagene ARE/NRF2 reporter, transcription factor activity; actives raise or lower the signal;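 as to AC50: reporter mRNA level measured by RT-PCR and capillary electrophoresis fluorescence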
How it was run: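 Endogenous transcription factor activity in human liver HepG2 cells is tracked via a cis-element-driven reporter within a multiplexed set. mRNA induction is read by RT-PCR and capillary electrophoresis after 24 h, with DMSO as baseline.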

[3] = ATG_Oct_MLP_CIS: Attagene CIS-FACTORIAL HepG2 Assay for human Octamer-Binding Transcription Factor (Oct) (AID 2282993); settings: HepG2 Attagene cis-factorial Oct reporter, mRNA; actives raise or lower the signal
How it was run: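 Read-out: reporter mRNA via RT-PCR plus capillary electrophoresis of 6-FAM-labelled fragments. Transiently transfected HepG2, 24 h exposure, endogenous TF activity on cis elements. Gain or loss of signal fitted relative to DMSO.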

[4] = target: Cellular tumor antigen p53 (Homo sapiens) (UniProt P04637); assay: ATG_p53_CIS: Attagene CIS-FACTORIAL HepG2 Assay for human p53 Transcription Factor (AID 2282994); settings: HepG2 p53 cis-element reporter, Attagene mRNA; actives raise or lower the signal
Sequence of Cellular tumor antigen p53 (Homo sapiens) (P04637 whole entry, looked up, the tested form may be a part): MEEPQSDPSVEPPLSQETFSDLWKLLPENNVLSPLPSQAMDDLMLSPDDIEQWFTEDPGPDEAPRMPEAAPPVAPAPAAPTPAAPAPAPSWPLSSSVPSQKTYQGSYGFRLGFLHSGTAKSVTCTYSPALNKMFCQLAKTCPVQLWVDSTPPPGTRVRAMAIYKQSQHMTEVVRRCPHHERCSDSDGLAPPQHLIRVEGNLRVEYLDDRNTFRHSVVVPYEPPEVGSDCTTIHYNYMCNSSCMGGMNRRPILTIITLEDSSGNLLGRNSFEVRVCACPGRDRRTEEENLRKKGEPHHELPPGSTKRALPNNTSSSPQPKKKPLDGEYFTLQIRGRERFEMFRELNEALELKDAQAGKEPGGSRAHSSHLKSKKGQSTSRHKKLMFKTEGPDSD
How it was run: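 Steps: transfect HepG2 with multiplexed cis reporter constructs; dose chemicals 24 h; extract RNA, reverse-transcribe, PCR-amplify reporter sequences; FAM-label, HpaI-digest, resolve fragments by CE. Activity fitted both directions relative to DMSO.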

[5] = BSK_3C_TissueFactor: BioMAP Diversity Plus: 3C Assay for Tissue Factor Biomarker Activity (AID 2282997); settings: BioMAP 3C HUVEC, tissue factor biomarker readout; actives raise or lower the signal
How it was run: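 HUVEC, 3C system, 24 h post-dose; Tissue Factor by ELISA; bidirectional fit vs DMSO baseline.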

[6] = BSK_3C_uPAR: BioMAP Diversity Plus: 3C Assay for Urokinase-type plasminogen activator receptor (uPAR) Biomarker Activity (AID 2282998); settings: BioMAP 3C HUVEC, uPAR biomarker ELISA; actives raise or lower the signal
How it was run: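 HUVEC primary cells; 24 h post-dose; uPAR by ELISA; gain or loss of signal fitted bidirectionally vs DMSO baseline.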

[7] = BSK_3C_VCAM1: BioMAP Diversity Plus: 3C Assay for Vascular cell adhesion molecule 1 (VCAM1) Biomarker Activity (AID 2282999); settings: BioMAP 3C HUVEC, VCAM1 ELISA, cytokine-stimulated; actives raise or lower the signal
How it was run: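 Activity fitted in both directions relative to DMSO, with ELISA measurement of the surface marker on primary HUVEC (3C) at 24 h post-treatment; parallel SRB staining (0.1% SRB, TCA-fixed, 560 nm) flagged overt cytotoxicity.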

[8] = BSK_4H_Eotaxin3: BioMAP Diversity Plus: 4H Assay for Eotaxin 3 Biomarker Activity (AID 2283000); settings: primary human endothelial cells (HUVEC); actives raise or lower the signal
How it was run: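 Readout is Eotaxin-3 (CCL26) level by ELISA in primary human umbilical vein endothelial cells harvested 24 h after chemical exposure; activity fitted in both directions against DMSO control.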

[9] = target: human Peroxisome Proliferator-activated Receptor alpha (PPARa), PPARA (gene 5465) (UniProt Q07869); assay: ATG_PPARa_TRANS: Attagene TRANS-FACTORIAL HepG2 Assay for human Peroxisome Proliferator-activated Receptor alpha (PPARa) (AID 2283001; active = hit-call score of the fitted dose curve at least 0.9, where 1 is the maximum;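 as to AC50: potency for gain of reporter signal over DMSO so agonist or activator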)
Sequence of human Peroxisome Proliferator-activated Receptor alpha (PPARa), PPARA (gene 5465) (Q07869 whole entry, looked up, the tested form may be a part): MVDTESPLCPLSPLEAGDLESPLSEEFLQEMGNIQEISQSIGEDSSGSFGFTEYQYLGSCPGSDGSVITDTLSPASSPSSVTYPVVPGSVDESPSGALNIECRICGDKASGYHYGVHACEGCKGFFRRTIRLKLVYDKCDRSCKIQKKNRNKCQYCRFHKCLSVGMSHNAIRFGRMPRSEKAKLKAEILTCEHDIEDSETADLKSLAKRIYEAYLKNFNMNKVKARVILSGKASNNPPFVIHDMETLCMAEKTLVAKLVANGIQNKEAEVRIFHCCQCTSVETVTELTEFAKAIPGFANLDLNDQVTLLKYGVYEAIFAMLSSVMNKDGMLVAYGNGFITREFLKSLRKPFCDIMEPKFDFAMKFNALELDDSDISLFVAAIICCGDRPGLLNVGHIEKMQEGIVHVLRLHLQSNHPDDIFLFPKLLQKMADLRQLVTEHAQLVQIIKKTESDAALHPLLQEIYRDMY
How it was run: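 Transfected HepG2 cells treated with test chemical for 24 h. RNA isolated, reverse-transcribed with oligo(dT), PCR-amplified, FAM-labelled and HpaI-digested. Fragments sized by capillary electrophoresis; gain-of-signal fit relative to DMSO.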

[10] = target: human Peroxisome Proliferator-activated Receptor delta (PPARd), PPARD (gene 5467) (UniProt Q03181); assay: ATG_PPARd_TRANS: Attagene TRANS-FACTORIAL HepG2 Assay for human Peroxisome Proliferator-activated Receptor delta (PPARd) (AID 2283002; active = hit-call score of the fitted dose curve at least 0.9, where 1 is the maximum)
Sequence of human Peroxisome Proliferator-activated Receptor delta (PPARd), PPARD (gene 5467) (Q03181 whole entry, looked up, the tested form may be a part): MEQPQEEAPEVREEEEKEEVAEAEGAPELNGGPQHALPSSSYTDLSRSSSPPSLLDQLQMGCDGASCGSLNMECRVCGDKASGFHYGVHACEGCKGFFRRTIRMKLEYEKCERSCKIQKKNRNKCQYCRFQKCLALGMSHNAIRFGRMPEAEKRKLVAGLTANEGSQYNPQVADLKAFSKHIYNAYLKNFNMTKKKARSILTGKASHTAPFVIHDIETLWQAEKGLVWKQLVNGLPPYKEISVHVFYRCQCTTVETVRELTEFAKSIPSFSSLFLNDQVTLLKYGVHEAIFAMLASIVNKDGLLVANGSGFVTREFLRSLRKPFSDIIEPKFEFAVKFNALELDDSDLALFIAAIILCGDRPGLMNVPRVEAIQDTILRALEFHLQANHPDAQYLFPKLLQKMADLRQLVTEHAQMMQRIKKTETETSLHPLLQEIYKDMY
How it was run: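 Transient HepG2 transfection (multiple GAL4-UAS RTUs, chimeric receptor-Gal4); 24 h dosing; total RNA → oligo(dT) RT → PCR → 6-FAM primer extension → HpaI cut → CE. Positive direction vs DMSO.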

[11] = read-out: Intercellular Adhesion Molecule 1 (ICAM1), ICAM1 (gene 3383); assay: BSK_3C_ICAM1: BioMAP Diversity Plus: 3C Assay for Intercellular Adhesion Molecule 1 (ICAM1) Biomarker Activity (AID 2283003); settings: primary human endothelial cells (HUVEC); actives raise or lower the signal
How it was run: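 ELISA read-out of ICAM-1; HUVEC (primary human), 3C system, 24 h post-dosing; bidirectional fit vs DMSO baseline.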

[12] = BSK_3C_Proliferation: Cell Proliferation Assessment in the BioMAP Diversity Plus: 3C Assay (AID 2283006); settings: primary human endothelial cells (HUVEC);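 as to AC50: potency may reflect either rise or fall in cell number versus DMSO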
How it was run: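 HUVEC, sub-confluent; 48 h chemical exposure; 10% TCA fix, 0.1% SRB stain, A560 total protein. Gain or loss of signal fitted both directions vs DMSO control.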

[13] = target: Peroxisome proliferator-activated receptor gamma (Homo sapiens) (UniProt P37231); assay: ATG_PPARg_TRANS: Attagene TRANS-FACTORIAL HepG2 Assay for human Peroxisome Proliferator-activated Receptor-gamma (PPARg) (AID 2283007; active = hit-call score of the fitted dose curve at least 0.9, where 1 is the maximum)
Sequence of Peroxisome proliferator-activated receptor gamma (Homo sapiens) (P37231 whole entry, looked up): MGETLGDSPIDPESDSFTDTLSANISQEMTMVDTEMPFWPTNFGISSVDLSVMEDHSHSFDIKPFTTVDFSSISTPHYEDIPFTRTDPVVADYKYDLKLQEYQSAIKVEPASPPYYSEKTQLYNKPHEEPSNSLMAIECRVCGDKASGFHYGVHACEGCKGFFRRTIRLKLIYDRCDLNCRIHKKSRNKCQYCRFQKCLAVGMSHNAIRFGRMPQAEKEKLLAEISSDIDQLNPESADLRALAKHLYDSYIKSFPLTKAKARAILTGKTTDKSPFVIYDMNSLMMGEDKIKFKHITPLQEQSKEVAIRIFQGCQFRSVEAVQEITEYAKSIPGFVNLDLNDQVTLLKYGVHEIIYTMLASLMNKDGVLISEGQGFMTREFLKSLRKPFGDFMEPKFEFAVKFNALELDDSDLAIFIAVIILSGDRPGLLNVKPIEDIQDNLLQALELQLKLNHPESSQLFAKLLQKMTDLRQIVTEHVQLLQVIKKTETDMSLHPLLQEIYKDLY
How it was run: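 Twenty-four hours after chemical dosing of transiently transfected HepG2 cells, isolated RNA was converted to cDNA, reporter sequences amplified and 6-FAM-labelled, then HpaI-digested and analysed by capillary electrophoresis. Signal increase against DMSO was fitted.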

[14] = target: Nuclear receptor subfamily 1 group I member 2 (Homo sapiens) (UniProt O75469); assay: ATG_PXR_TRANS: Attagene TRANS-FACTORIAL HepG2 Assay for human Pregnane X Receptor (PXR) (AID 2283008; active = hit-call score of the fitted dose curve at least 0.9, where 1 is the maximum)
Sequence of Nuclear receptor subfamily 1 group I member 2 (Homo sapiens) (O75469 whole entry, looked up, the tested form may be a part): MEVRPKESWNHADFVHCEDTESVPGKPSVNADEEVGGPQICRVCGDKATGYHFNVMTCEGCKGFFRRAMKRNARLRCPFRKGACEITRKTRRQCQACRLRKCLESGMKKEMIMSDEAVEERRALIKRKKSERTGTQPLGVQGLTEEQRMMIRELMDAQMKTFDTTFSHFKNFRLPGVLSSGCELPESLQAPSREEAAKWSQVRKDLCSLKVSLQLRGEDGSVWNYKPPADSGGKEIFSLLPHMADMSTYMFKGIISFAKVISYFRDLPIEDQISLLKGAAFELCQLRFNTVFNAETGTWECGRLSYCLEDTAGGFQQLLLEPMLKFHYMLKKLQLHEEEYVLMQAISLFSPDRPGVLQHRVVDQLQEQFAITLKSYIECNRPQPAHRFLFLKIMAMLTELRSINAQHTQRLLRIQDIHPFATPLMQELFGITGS
How it was run: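 HepG2 transfected (FuGene 6) with GAL4-UAS reporter units + PXR-Gal4 chimera; dosed 24 h. Total RNA → oligo(dT) RT → PCR → 6-FAM primer extension → HpaI cut → CE. Gain-of-signal vs DMSO.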

[15] = target: human Retinoic Acid Receptor beta (RARb), RARB (gene 5915) (UniProt P10826); assay: ATG_RARb_TRANS: Attagene TRANS-FACTORIAL HepG2 Assay for human Retinoic Acid Receptor beta (AID 2283004; active = hit-call score of the fitted dose curve at least 0.9, where 1 is the maximum)
Sequence of human Retinoic Acid Receptor beta (RARb), RARB (gene 5915) (P10826 whole entry, looked up, the tested form may be a part): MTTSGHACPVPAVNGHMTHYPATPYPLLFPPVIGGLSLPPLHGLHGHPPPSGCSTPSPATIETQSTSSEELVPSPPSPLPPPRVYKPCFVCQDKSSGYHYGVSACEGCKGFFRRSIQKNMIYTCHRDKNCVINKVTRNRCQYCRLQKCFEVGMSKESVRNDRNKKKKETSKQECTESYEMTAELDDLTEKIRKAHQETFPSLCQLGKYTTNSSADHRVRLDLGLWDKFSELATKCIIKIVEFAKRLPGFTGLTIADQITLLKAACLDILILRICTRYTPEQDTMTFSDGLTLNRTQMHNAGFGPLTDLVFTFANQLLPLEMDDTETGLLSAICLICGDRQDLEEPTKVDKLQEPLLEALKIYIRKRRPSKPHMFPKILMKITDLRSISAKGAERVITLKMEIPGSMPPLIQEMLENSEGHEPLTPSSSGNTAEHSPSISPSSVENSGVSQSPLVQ
How it was run: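 Readout is reporter mRNA induction: RNA reverse-transcribed, PCR-amplified, FAM-labelled, HpaI-cut and resolved by capillary electrophoresis. Transiently transfected HepG2 cells carrying exogenous NR–Gal4 chimeras were dosed for 24 h; activity fitted upward relative to DMSO.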

[16] = target: Retinoic acid receptor alpha (Homo sapiens) (UniProt P10276); assay: ATG_RARa_TRANS: Attagene TRANS-FACTORIAL HepG2 Assay for human Retinoic Acid Receptor alpha (RARa) (AID 2283005; active = hit-call score of the fitted dose curve at least 0.9, where 1 is the maximum)
Sequence of Retinoic acid receptor alpha (Homo sapiens) (P10276 whole entry, looked up, the tested form may be a part): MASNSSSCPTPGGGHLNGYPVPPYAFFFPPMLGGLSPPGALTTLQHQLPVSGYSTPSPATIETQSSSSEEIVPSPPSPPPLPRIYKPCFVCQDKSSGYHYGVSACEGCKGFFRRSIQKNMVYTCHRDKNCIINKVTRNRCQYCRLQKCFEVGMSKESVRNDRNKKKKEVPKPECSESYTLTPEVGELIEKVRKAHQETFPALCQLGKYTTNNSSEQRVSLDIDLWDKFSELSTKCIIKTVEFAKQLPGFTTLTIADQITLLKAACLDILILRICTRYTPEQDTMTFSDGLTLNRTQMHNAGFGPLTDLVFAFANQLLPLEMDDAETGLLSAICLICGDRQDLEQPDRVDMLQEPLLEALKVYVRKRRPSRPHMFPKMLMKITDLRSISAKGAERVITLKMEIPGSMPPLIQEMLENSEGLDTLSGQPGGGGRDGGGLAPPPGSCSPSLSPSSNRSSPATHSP
How it was run: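 Reporter transcripts, measured by RT-PCR with fluorescent labeling and capillary electrophoresis after 24 h dosing, reflect activity of an exogenous human RARa–GAL4 fusion in transiently transfected HepG2. Fitted for increase relative to DMSO.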

[17] = target: human Retinoic Acid Receptor gamma (RARg), RARG (gene 5916) (UniProt P13631); assay: ATG_RARg_TRANS: Attagene TRANS-FACTORIAL HepG2 Assay for human Retinoic Acid Receptor gamma (RARg) (AID 2283009; active = hit-call score of the fitted dose curve at least 0.9, where 1 is the maximum)
Sequence of human Retinoic Acid Receptor gamma (RARg), RARG (gene 5916) (P13631 whole entry, looked up, the tested form may be a part): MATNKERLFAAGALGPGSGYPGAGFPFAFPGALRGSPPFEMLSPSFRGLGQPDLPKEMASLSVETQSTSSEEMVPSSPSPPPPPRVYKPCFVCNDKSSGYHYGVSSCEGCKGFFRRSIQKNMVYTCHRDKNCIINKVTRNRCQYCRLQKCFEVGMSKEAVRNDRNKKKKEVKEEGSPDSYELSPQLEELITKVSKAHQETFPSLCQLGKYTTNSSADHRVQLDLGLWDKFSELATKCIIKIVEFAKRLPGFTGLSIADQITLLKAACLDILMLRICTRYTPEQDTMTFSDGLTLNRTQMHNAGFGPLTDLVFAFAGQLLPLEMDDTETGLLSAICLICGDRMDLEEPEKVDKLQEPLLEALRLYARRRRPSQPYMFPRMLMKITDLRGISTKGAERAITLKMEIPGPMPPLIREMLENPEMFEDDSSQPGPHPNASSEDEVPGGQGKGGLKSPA
How it was run: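 Readout: reporter transcript levels via RT-PCR, 6-FAM primer-extension labelling, HpaI digestion and capillary electrophoresis. Cells: HepG2 carrying transfected RARg-GAL4 chimera plus UAS reporter set. Dosing 24 h; DMSO negative control.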

[18] = target: human RAR-related Orphan Receptor gamma (RORg), RORC (gene 6097) (UniProt P51449); assay: ATG_RORg_TRANS: Attagene TRANS-FACTORIAL HepG2 Assay for human RAR-related Orphan Receptor gamma (RORg) (AID 2283011; active = hit-call score of the fitted dose curve at least 0.9, where 1 is the maximum)
Sequence of human RAR-related Orphan Receptor gamma (RORg), RORC (gene 6097) (P51449 whole entry, looked up, the tested form may be a part): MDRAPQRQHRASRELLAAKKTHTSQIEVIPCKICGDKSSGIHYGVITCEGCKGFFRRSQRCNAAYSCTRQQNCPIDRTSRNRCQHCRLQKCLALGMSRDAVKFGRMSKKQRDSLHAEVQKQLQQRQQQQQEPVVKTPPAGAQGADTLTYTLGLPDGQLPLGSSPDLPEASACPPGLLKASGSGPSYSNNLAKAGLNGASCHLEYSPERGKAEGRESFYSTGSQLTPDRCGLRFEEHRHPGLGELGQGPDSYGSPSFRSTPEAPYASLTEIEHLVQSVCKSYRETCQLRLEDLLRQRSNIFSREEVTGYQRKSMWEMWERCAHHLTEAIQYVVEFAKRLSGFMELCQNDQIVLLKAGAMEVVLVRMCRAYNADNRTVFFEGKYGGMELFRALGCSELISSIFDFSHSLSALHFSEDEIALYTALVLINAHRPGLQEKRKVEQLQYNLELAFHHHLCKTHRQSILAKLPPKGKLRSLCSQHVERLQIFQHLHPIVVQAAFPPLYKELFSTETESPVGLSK
How it was run: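 Transient MRTU transfection of HepG2 (TRANS format, exogenous NR-Gal4 chimera). 24 h dosing. Total RNA → oligo(dT) RT → PCR → 6-FAM labelling → HpaI cut → CE. Gain vs DMSO.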

[19] = target: human RAR-related Orphan Receptor beta (RORb), RORB (gene 6096) (UniProt Q92753); assay: ATG_RORb_TRANS: Attagene TRANS-FACTORIAL HepG2 Assay for human RAR-related Orphan Receptor beta (RORb) (AID 2283010; active = hit-call score of the fitted dose curve at least 0.9, where 1 is the maximum)
How it was run: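 HepG2, transient MRTU transfection (GAL4-UAS reporters, exogenous NR-Gal4 chimeras); 24 h compound exposure; total RNA → RT-PCR → 6-FAM primer extension → HpaI digest → CE fluorescence. Positive direction vs DMSO baseline.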

Measured: AC50

CC(=O)[C@H]1CC[C@H]2[C@@H]3CCC4=CC(=O)CC[C@]4(C)[C@H]3CC[C@]12C
inactive: [1] | [2] | [3] | [4] | [7] | [9] | [10] | [11] | [13]
active: [2] 33.4 µM and 16.3 µM | [5] 13.1 µM | [6] 5.32 µM | [8] 25.9 µM | [10] 136 µM | [12] 3.36 µM | [14] 2.54 µM [middle of 4 runs]

CCOC(=O)COc1cc(-n2ncc(C(F)(F)F)c(C)c2=O)c(F)cc1Cl
inactive: [1] | [2] | [4] | [5] | [6] | [7] | [8] | [9] | [11] | [15] | [16] | [12] | [13] | [14] | [17] | [18]

CCN(CC)C(=O)c1cccc(C)c1
inactive: [1] | [2] | [5] | [6] | [7] | [8] | [9] | [10] | [11] | [15] | [16] | [12] | [13] | [14] | [17] | [18]

C=CCOC(Cn1ccnc1)c1ccc(Cl)cc1Cl (centres undefined)
inactive: [4] | [5] | [6] | [7] | [8] | [9] | [10] | [11] | [14] | [18]
active: [1] 75.3 µM | [2] 5.64 µM | [12] 21.5 µM | [13] 71.7 µM

CCCN(CCC)C(=O)SCC
inactive: [1] | [2] | [4] | [5] | [6] | [7] | [8] | [9] | [11] | [12] | [13] | [14] | [19] | [18]

CN(C)C(=O)Nc1ccc(Cl)c(Cl)c1
active: [2] 23.6 µM and 13.1 µM | [9] 15 µM | [14] 6.84 µM
inactive: [1] | [4] | [5] | [6] | [7] | [8] | [9] | [10] | [11] | [15] | [16] | [12] | [13] | [14] | [17] | [19] | [18]

CCCOC(=O)NCCCN(C)C
inactive: [1] | [2] | [4] | [5] | [6] | [7] | [8] | [9] | [11] | [15] | [16] | [12] | [13]
